Bioassay records deposited in PubChem by several laboratories.
Sampled rows, rich in hits. Any-hit rate of the full collection: about 5.2%.
APOBEC3G inh – inhibitors of human APOBEC3G DNA deaminase; Q9HC16; recombinant A3G, ssDNA deamination FAM/TAMRA fluorescence; inhibition, % at 20 µM; actives 0.28% (n = 330,000); AID 493012;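 active = inhibition of at least 40% at 20 µM, with no more than 30% in the related APOBEC3A deaminase screen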;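 also: plate controls were DMSO wells with A3G for no effect and wells lacking A3G enzyme for full effect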
M18AAP inhibitor – PfM18AAP enzyme inhibition; recombinant PfM18AAP, H-Glu-NHMec fluorogenic cleavage; inhibition, % at 7.35 µM; actives 1.2% (n = 290,000);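 active = inhibition above the campaign mean inhibition over all tested compounds plus 3 SD, cut at about 28% in these data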;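 also: 0% = plate median of test compound wells and 100% = 2 mM ZnCl2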
APOBEC3A inh – blocks human APOBEC3A ssDNA deamination; P31941; recombinant A3A, FAM/TAMRA ssDNA deamination fluorescence; inhibition, % at 20 µM; actives 0.41% (n = 330,000); AID 493011;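 active = at least 40% inhibition at 20 µM here, with at most 30% in a related deaminase screen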;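 also: plate controls were A3A with DMSO for no effect and wells lacking A3A enzyme for full effect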
NRP1-CendR mod – alters CendR peptide binding to human NRP-1; FAM-RPARPAR peptide binding to NRP-1, fluorescence polarization; AID 602438; inhibition, % at 25 µM; actives 0.85% (n = 360,000);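 active = inhibition or corrected inhibition above about 18%, plus a signal ratio from 0.5 to 1.5, limit read from the data, passing the limit was not always enough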
Target sequence (O14786 whole entry, looked up): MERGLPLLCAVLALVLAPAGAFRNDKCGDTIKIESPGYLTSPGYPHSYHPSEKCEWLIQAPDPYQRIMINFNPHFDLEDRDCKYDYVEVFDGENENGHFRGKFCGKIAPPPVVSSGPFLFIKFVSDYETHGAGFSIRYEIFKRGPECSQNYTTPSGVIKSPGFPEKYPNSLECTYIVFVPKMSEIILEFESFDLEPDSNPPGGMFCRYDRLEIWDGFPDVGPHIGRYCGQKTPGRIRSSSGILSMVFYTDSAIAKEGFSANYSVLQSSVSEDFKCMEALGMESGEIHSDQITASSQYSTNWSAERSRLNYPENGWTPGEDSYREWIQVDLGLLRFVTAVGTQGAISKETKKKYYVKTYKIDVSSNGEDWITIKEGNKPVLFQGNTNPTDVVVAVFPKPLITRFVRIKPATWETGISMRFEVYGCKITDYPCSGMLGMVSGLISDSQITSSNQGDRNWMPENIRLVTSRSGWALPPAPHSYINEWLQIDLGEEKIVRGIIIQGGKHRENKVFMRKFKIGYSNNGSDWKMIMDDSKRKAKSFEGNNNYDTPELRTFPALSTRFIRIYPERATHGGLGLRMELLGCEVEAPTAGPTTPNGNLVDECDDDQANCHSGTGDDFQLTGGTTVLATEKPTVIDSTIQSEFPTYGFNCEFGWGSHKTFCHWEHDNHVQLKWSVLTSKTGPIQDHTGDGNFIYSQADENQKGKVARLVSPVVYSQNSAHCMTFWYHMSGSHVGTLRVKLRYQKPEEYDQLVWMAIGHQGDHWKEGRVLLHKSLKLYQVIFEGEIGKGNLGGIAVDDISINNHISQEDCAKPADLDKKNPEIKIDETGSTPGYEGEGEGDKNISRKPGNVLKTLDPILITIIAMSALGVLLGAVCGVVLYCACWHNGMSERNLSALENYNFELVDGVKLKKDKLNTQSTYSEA
ALR H2O2 inh – human ALR oxidase inhibition via reduced H2O2; purified ALR, DTT oxidation, H2O2 HRP-luminol luminescence; P55789; inhibition, % (test concentration not listed); actives 3.8% (n = 290,000);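 active = mean replicate inhibition above about 79%, with every replicate also reaching it, limit read from the data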
CR mimetic SO – caloric restriction mimetics inhibiting age-related superoxide in yeast; AID 2690; actives 0.18% (n = 330,000); S. cerevisiae aged cells, superoxide DHE fluorescence; active compounds read low; superoxide response (% of plate mean), % at 10 µM;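 active = superoxide response under a set limit, about three screen SD below normal, cut at about 65% in these data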;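 also: yeast aged for seven days with compound at 30 °C before DHE staining; 100% = average MFI of all compound-treated wells on the plate with controls excluded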
* = called active by the depositor; / = not tested or not shown.

SMILES	APOBEC3G inh	M18AAP inhibitor	APOBEC3A inh	NRP1-CendR mod	ALR H2O2 inh	CR mimetic SO
Cc1ccccc1-c1nnc(SC(C)C(=O)NC2CCCC2)o1 (stereo not drawn)	-2	/	4	6	/	112
CCOC(=O)[C@]12CCCC=C1N(Cc1ccc3c(c1)OCO3)C(=O)[C@H](CC(=O)N1CCC(c3ccccc3)CC1)C2	/	/	/	12	/	/
N#Cc1cccc(S(=O)(=O)Nc2c(NC3CCCCC3)c3ccccc3oc2=O)c1	-6	6	-6	9	98*	96
Cn1c(CS/C(N)=N/N=C/c2ccccc2)c(Br)c(=O)n1-c1ccccc1	-1	15	0	15	98*	103
COc1ccc(-c2csc(NC(=O)Nc3ccccc3)n2)cc1	-9	-2	-1	2	0	91
COc1ccccc1N1CCN(C/C(O)=C(\C#N)c2nc(-c3ccccc3)cs2)CC1	-5	6	-4	-4	1	82
CCNC(=O)CCSc1nnc(-c2ccncc2)o1	-3	-16	0	2	-2	94
O=c1cc(-c2ccc(O)c(O)c2)oc2cc(O)c([C@@H]3O[C@H](CO)[C@@H](O)[C@H](O)[C@H]3O)c(O)c12	-7	/	0	-45	99*	96
CN(C)CCCn1c(=O)n(Cc2ccco2)c(=O)c2c3c(sc21)CCCCC3	-4	-13	-2	0	6	99
Cc1cc(C)c2c(n1)sc1c(N3CCCCC3)ncnc12	-3	-3	0	15	-2	100
COc1cccc(-n2nnnc2SCC(=O)Nc2cccc(NC(C)=O)c2)c1	-6	1	-4	-16	0	119
CN(C(=S)NC(=O)c1ccccc1Br)C1CCCCC1	1	7	2	6	99*	72
Cn1c(=O)c(Oc2cc(Cl)cc(Cl)c2)nc2ccccc21	-4	2	-2	7	98*	81
O=C(NC1CCCCC1)c1ccc2ccccc2c1O	/	/	/	-2	/	/
O=C(NC(=S)NNC(=O)c1ccccc1O)c1ccc([N+](=O)[O-])cc1	-6	30*	-5	-8	4	93
COc1ccc(CCC(=O)Nc2cc(Cl)ccc2N2CCN(C)CC2)cc1	-4	-12	6	/	1	106
Cc1cc(CC(=O)O)n(C)c1C(=O)c1ccc(Cl)cc1	-10	/	-1	-5	-4	148
O=C(NC(=S)Nc1ccc(O)cc1)C1CCCC1	-8	/	-5	-4	/	86
CC1Sc2ccc(C(=O)Nc3ccc(S(=O)(=O)N(C)C)cc3)cc2NC1=O (stereo not drawn)	0	/	36	-10	98*	83
O=c1c2c(-c3cccs3)csc2[nH]c(=S)n1-c1ccccc1	-5	6	3	-18	90*	98
COc1cc(C(=O)NCC(=O)N/N=C/c2cccnc2)cc(OC)c1OC	-11	-5	-2	5	-16	99
Cc1ccc(-n2c(O)c(/C=C3/C(c4ccccc4)=Nc4ccccc43)c(=O)[nH]c2=O)cc1	1	-4	4	-34	98*	81
CC(=O)Nc1ccc(CNc2ncnc3ccc(-c4c(C)noc4C)cc23)cc1	-10	/	5	36*	-1	117
COc1ccc(N2CCN(C(=O)CCCCn3c(=O)[nH]c4ccsc4c3=O)CC2)cc1	-7	0	0	4	83*	101
COc1ccc(-c2cn[nH]c2-c2ccc(OC)cc2O)cc1	-5	4	5	-7	97*	105
SMILES	APOBEC3G inh	M18AAP inhibitor	APOBEC3A inh	NRP1-CendR mod	ALR H2O2 inh	CR mimetic SO
CCN(CC)C(=O)C(C)N(C#N)c1nc(C)cc(C)n1 (stereo not drawn)	1	2	3	-8	-3	95
CCOc1ccc(-c2csc(NC(=O)CSCC(=O)O)n2)c2ccccc12	-5	1	-3	-14	44	99
COc1cccc(-n2c(=O)n(Cc3ccccc3)c(=O)c3[nH]cnc32)c1	0	-1	4	22*	4	98
CCOC(=O)N1CCN=C1SCc1ccc(Cl)c(Cl)c1	-3	5	1	14	99*	92
CC(OC(=O)c1ccc2ccccc2c1)C(=O)N(C)Cc1ccccc1 (stereo not drawn)	-7	/	1	0	-1	83
CCC(=O)NCc1csc(-c2cccs2)n1	-8	-10	-2	16	94*	107
Cc1c(O)nc(SCC(=O)Nc2nccs2)n(-c2ccccc2F)c1=O	-3	0	-1	-5	99*	94
COc1cccc(NC(=O)c2cc(OC)c(OC)c(OC)c2Br)c1	-4	-3	-2	-2	97*	87
C=CCN1c2ccccc2[C@]23C[C@@H](C(=O)OC)N(C(=O)C4CCC4)C2=NC(C(=O)OC)=C(C(=O)OC)[C@H]13	-5	/	-2	25*	2	97
N#Cc1c(N)n[nH]c1-c1cc2c([nH]1)CCCC2	-6	0	-3	-2	98*	103
O=C(c1ccc(S(=O)(=O)N2CCOCC2)cc1)N1CCc2ccccc2C1	-7	8	-4	-2	-15	103
COc1ccc(CN=C(C)c2c(C(F)(F)F)[nH]n(-c3nc4ccccc4s3)c2=O)cc1	-5	2	-3	-8	/	115
Cc1ccc2nc(N3CCN(Cc4nnnn4C4CCCC4)CC3)c(C#N)cc2c1	-8	2	-3	-3	-7	108
CN(C(=O)c1ccc2nc(N)sc2c1)c1ccccc1	-9	7	0	2	-1	100
COc1ccc(NC(=O)CN2CCCN(S(=O)(=O)c3ccc(F)cc3)CC2)cc1	-3	-4	6	0	2	98
CN=c1scc(C)n1/N=C/c1ccc2c(c1)OCO2	-4	10	-2	-2	98*	100
O=C(O)Cc1c(-c2ccccc2)c2cc(Br)ccc2[nH]c1=O	-3	-17	3	2	3	76
Cc1ccc(-c2cc(NC(=O)CCl)n(-c3ccccc3)n2)cc1	-2	4	0	4	12	98
COC(=O)C1CCN(C(=O)C2CCN(C(=O)[C@H](C)NS(=O)(=O)c3ccc(C)cc3)CC2)CC1	-7	1	-1	15	/	70
CN(C(=O)COC(=O)c1nc(-c2ccccc2)n(-c2ccccc2)n1)C1CCS(=O)(=O)C1 (stereo not drawn)	3	-1	6	40*	-12	111
COc1ccc(/C=C/C(=O)N(C)Cc2cccs2)cc1S(=O)(=O)N1CCOCC1	-9	2	-6	35*	-6	96
Cc1ccc(C2C(C#N)=C(N)Oc3cc(N)ccc32)cc1 (stereo not drawn)	0	7	-1	0	96*	110
